# Experimental data reported in publication PMC12136788.
# Whole data set: some 24,000 sequences, median “enrichment r” near 0.99, cut for the highest 2% near 3.7. The full list was thinned out, with the highest values kept by preference.
# T1: UNK ZnF1-3 (human, UniProt Q9C0B0 31-174)
# T1 sequence: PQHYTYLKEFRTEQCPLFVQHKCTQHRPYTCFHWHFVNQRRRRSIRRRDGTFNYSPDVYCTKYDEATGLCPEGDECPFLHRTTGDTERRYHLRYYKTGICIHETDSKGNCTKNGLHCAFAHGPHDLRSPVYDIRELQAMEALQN
# B1: 74654529_74654649_2250_CDS_ENSG00000113161_ENST00000287936|human|control|control (ssRNA)
# RNA: GGGAGUUCUACAGUCCGACGAUCUCUGACAACCUUGGCUGGAAUGACAGCUUCACAAACAACAGAUUUUCCUCUUCCCUCUAUCCAAUUUAUAGCAGCAGGUUUCUUGUCAGUACAAUAGUUACCACUAACGGCUAGAAUCUGCAACAGAGGAUUGAGCAUCA
# B2: chr22:19452774:19452775:-_ENSG00000070010_ENST00000399523|hu_hu|hu_hu_hu_mus_False|18_88 (ssRNA)
# RNA: GGGAGUUCUACAGUCCGACGAUCCUUCUCAUUGUAGUUGAUAGCAAUCACAUCCCCAGUCGUCAGACAGGCGAAGUUUCUCAAUGCAUUUUCUAAUACCGCUUUAGGGUUGGUAAUGUCCAGGAAGUCUGGGCUCUGAGGCUGCAACAGAGGAUUGAGCAUCA
# B3: chrX:100667754:100667755:+_ENSG00000126945_ENST00000316594|hu_hu|FALSE|FALSE (ssRNA)
# RNA: GGGAGUUCUACAGUCCGACGAUCUCCGUAUCUAUGAUCAGACAUUCCUGAAAAACAGUAAUUGAGGUCUCUUCCAAAUCUAUCAGACCCAAAGCCAUAUCCAUCAUUAUAGCCACCAUAGUCAUCAUAGCCUCCAUACCCUCCCAACAGAGGAUUGAGCAUCA
# B4: 31508769_31511148_1743_CDS_ENSG00000113360_ENST00000513349|human|control|control (ssRNA)
# RNA: GGGAGUUCUACAGUCCGACGAUCAGGGUGGGCCUUUUUGCGUUUGAUUUCUGCAAUAACGUCAAAAACUUCAGAGUCUGAGCUGCUAGAACAGGUGCUGUCCUCAUCAGACUCACACUCGGAUUCACUGGAACUCUCUAAAUCCAACAGAGGAUUGAGCAUCA
# B5: chr1:163112212:163112213:-_ENSG00000143248_ENST00000313961|hu_hu|hu_hu_hu_mus_False|48_48 (ssRNA)
# RNA: GGGAGUUCUACAGUCCGACGAUCUUUUAUUAUCAGUAAGAGUGAGUUACAUACUAGGCAAAGUAUUGGAUACAAUAAUCAGGAAACAAACACAAUUGGUCCAGAAUUUAAAACUUUAUGAGCGAAGUGCUGGCACAGGACUUACAACAGAGGAUUGAGCAUCA
# B6: chr17:65740002:65740003:+_ENSG00000130935_ENST00000581375|hu_hu|hu_hu_hu_mus_False|48_58 (ssRNA)
# RNA: GGGAGUUCUACAGUCCGACGAUCAACAAAUCUUUCUUCCCUGGACGAACAGGAAGAUUCAUAUUAAAAAAAAUAUAUGUCUAUGAAGGAGAAUUGAGUGGCCACACCUUUACUCCCAGCACUUUGGGAGGUGGAUCUCUGAGUCAACAGAGGAUUGAGCAUCA
# B7: chr3:127788656:127788657:+_ENSG00000058262_ENST00000243253|hu_mus|motif|central (ssRNA)
# RNA: GGGAGUUCUACAGUCCGACGAUCAAUUCACUUCUACUGGUUUUUUGCCAAUGCCAGAAAAAGCAAAAUUUCAAAUUGGAAAUUUCCGGGCACUUUACACAGUGGAAUGAAAAGAUAUGAAAUUUUAAAAAAAAUUAAAAAAAACAACAGAGGAUUGAGCAUCA
# B8: chr3:127788656:127788657:+_ENSG00000058262_ENST00000243253|hu_hu|motif|central (ssRNA)
# RNA: GGGAGUUCUACAGUCCGACGAUCCACUUUCACAGUUCUUUUUGCCAGUGCCAGGAUAAAAAGCAAAAUUUUAAAUUGGAAAAUGUCGGGCACUUUACACAGUGGAAUGAAAGAAUACGAAAUUCAAAAACAUUAUUAAAAGUCCAACAGAGGAUUGAGCAUCA
# B9: chr3:154749246:154749247:-_ENSMUSG00000053870_ENSMUST00000066568|mus_hu|FALSE|FALSE (ssRNA)
# RNA: GGGAGUUCUACAGUCCGACGAUCGCCAUUUUUAUUAUUAAAAAUAGAAUUACAGUUGAGGAGAGAAGUGCCAGUGAAUACUUAGAACUUCACUGGACCAAAAGCCUCAAAAAAGAUGGAAAAAUUCCAAAGGUAUGCUUAGAACAACAGAGGAUUGAGCAUCA
# B10: chr16:94664382:94664383:+_ENSMUSG00000040785_ENSMUST00000117648|mus_hu|motif|central (ssRNA)
# RNA: GGGAGUUCUACAGUCCGACGAUCAAAAGCUGGUGCUGAAGAUGAAUCUGACACUGGUUUAGACUUUACAUCUGGUUUAAAUUCCCGGGCAGCUGGAUUCAGUUGUAGUUUAACUCGUACAUACUCCCCUGCUUUUGAAAUUUCCAACAGAGGAUUGAGCAUCA
# B11: 95941554_95941674_2216_3pUTR_ENSG00000164938_ENST00000448464|human|control|control (ssRNA)
# RNA: GGGAGUUCUACAGUCCGACGAUCGCCAGAGUGGUUAAAGAUUUUGCCUGAAGUUAAAACAAAAAAUGAAAAGUCACUUGGACUGCAGGGAAGAAUACUUACAAUACAAGGCAAUUAAAAAAAAAAAAAGAAAAAAGUUGAGCCCAACAGAGGAUUGAGCAUCA
# B12: 140276459_140277056_1559_CDS_ENSMUSG00000040945_ENSMUST00000038893|mouse|control|control (ssRNA)
# RNA: GGGAGUUCUACAGUCCGACGAUCGUCUCGCGCUAUCACCAAGGAGUGUGAAUAGCCCAUGGCCACCUGUUCGGAGAAGAUGCCAUCCAGAGUCUUCACCUCCUGGGCCGCAGUAGAAGACUUGGGCUUGUGGUCCCCAUACCCCAACAGAGGAUUGAGCAUCA
# B13: chr18:77696836:77696837:-_ENSMUSG00000025427_ENSMUST00000026494|mus_mus|FALSE|FALSE (ssRNA)
# RNA: GGGAGUUCUACAGUCCGACGAUCUCCUCGGGAUAGAGGGAUGAGAGGGCUUAGGAAUGUAGGGAGGGGAGGGAAGACAGAGAGCAGACUUGAGGUGGGGAAAGAGGCCUGGGGGAGGGGGCACGAGUGACAAGUGAAAGGAUUCAACAGAGGAUUGAGCAUCA
# B14: chr11:71671816:71671817:+_ENSG00000137522_ENST00000530137|hu_hu|FALSE|FALSE (ssRNA)
# RNA: GGGAGUUCUACAGUCCGACGAUCGCGAUGAGGAUGAGGACCAUUUCAGCAUGCAUAGCUUCAUGGCCACGGUGCUUGGCAUGCAUGCGUGCGUGCUCGACCCUCAUCCAGCUCCCGUUCCCCAGCAGCACCACCUCCAACCUCCAACAGAGGAUUGAGCAUCA
# Biological target: T1, UNK ZnF1-3
# Assay: nsRBNS (natural sequence RNA bind-n-seq); RBNS binding buffer (assumed for nsRBNS): 25 mM Tris pH 7.5, 150 mM KCl, 3 mM MgCl2, 0.01% Triton X-100, 500 ug/ml BSA, 20 U/ml SUPERase-In, 4 C; UNK is unkempt and MSI1 is Musashi-1; names of the RNAs are library labels; protein concentration not given here; high values mean tight binding
row,Binder,binding signal
1,B1,1.16 enrichment R
2,B2,0.83 enrichment R
3,B3,1.11 enrichment R
4,B4,0.49 enrichment R
5,B5,1.39 enrichment R
6,B6,1.64 enrichment R
7,B7,6.28 enrichment R
8,B8,4.09 enrichment R
9,B9,2.22 enrichment R
10,B10,1.16 enrichment R
11,B11,12.6 enrichment R
12,B12,0.829 enrichment R
13,B13,2.5 enrichment R
14,B14,0.585 enrichment R
